Inhibition data for 24 compounds are collected here from PubChem BioAssay AID493034 (The Scripps Research Institute Molecular Screening Center, 2011).

Molecules are shown by their SMILES. Screen size: about 2,400 compounds; about 2,200 (92%) were called active.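 The calls were made as follows: active = mean inhibition over triplicate runs exceeds the cutoff derived for the earlier primary screen (cut at about 25% in these data); inactive = the rest.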 The set was probably picked from earlier hits. The list shows a part of the results.

Sequence of Platelet-activating factor acetylhydrolase IB subunit alpha2 (Homo sapiens) (P68402 whole entry, looked up): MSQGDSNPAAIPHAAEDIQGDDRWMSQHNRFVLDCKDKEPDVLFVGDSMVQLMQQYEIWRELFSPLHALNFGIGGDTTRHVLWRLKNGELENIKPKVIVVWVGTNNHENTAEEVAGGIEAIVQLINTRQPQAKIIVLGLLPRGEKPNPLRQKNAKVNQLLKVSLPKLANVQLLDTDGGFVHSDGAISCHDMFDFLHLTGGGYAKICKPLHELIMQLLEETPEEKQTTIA

The assay has as its target Platelet-activating factor acetylhydrolase IB subunit alpha2 (Homo sapiens) (UniProt P68402). Briefly: PAFAH1B2 inhibitors, confirmation, biochemical, fluorescence polarization, FP-rhodamine probe, triplicate (AID 493034).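 Also: 0% = enzyme with DMSO and 100% = wells lacking PAFAH1B2 protein; inhibitors lower polarization by leaving the probe unbound.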 The following applies: recombinant PAFAH1B2, FP-rhodamine probe fluorescence polarization; at 3.39 µM; active compounds read high.
Consider `Cc1ccc(CN2[C@@H](CC3CCCCC3)COCCS2(=O)=O)cc1`, for which the inhibition was 23.1% (inactive).
As for `O=C(C[C@@H]1C/C=C\C[C@@H](Cc2ccc(F)cc2)C(=O)OC[C@H]2CCCN2C1=O)N[C@H](CO)Cc1ccccc1`, the figure is 32.1% (active); as for `Cc1nn(-c2ccccc2)c2c1CC(=O)Nc1ccccc1-2`, 23.1% (inactive); as for `O=C(OCCc1ccccc1)c1cc(O)c(O)c(O)c1`, 34.3% (active).
On to `CCCCc1cc(=O)oc2cc(C)cc(OCC(=O)NC(Cc3ccc(Cl)cc3)C(=O)O)c12` (centres undefined), for which the inhibition was 22.2% (inactive).
With `O=C(NCc1n[nH]c(=S)n1-c1ccc(Br)cc1)c1ccc(S(=O)(=O)N2CCCCC2)cc1` the figure was 23.9% (inactive).
Take `Cc1ccc(S(=O)(=O)/N=C2\SC(CC(=O)Nc3ccc(F)cc3)C(=O)N2c2ccccc2)cc1` (centres undefined): the inhibition is 23.5% (inactive).
With `O=C(O)c1cccc(COc2ccc3c(c2)CCC3)c1` the figure was 40% (active); with `C[C@@H]1CN([C@H](C)CO)C(=O)c2cccc(NC(=O)Nc3ccc(F)cc3)c2O[C@H]1CN(C)C(=O)Nc1ccc(C(F)(F)F)cc1`, 39.6% (active).
With `CS(=O)(=O)C1=NSC2=NC(=O)/C(=C\c3cccn3-c3ccc(Cl)cc3)C(=N)N21`, the inhibition was 55.9% (active).
Turning to `Cc1ccccc1S(=O)(=O)N1[C@@H](c2ccc(Br)cc2)C(C(=O)O)=CC[C@H]1c1ccc(Cl)cc1`, the inhibition is 83.2% (active).
In the case of `CNc1nc(NCCOC23CC4CC(CC(C4)C2)C3)nc(OCC(F)(F)F)n1`, the inhibition is 22.2% (inactive).
As to `O=C(O)CC1c2ccccc2CCN1S(=O)(=O)c1ccc(F)cc1` (centres undefined), the inhibition was 19.8% (inactive).
Consider `O=C(/C=C/c1ccc(O)c(O)c1)OCCc1ccccc1`, for which the inhibition is 19.7% (inactive).
As for `COC(=O)c1sccc1NC(=O)CC1C(=O)NCCN1C(=O)Nc1ccc(OCc2ccccc2)cc1` (centres undefined), the inhibition was 52.2% (active).
As for `CC1CCN(S(=O)(=O)c2ccc(NC(=O)CN3CCCCCC3)cc2)CC1`, the inhibition was 20.4% (inactive).
On to `O=C(NCCc1ccc(Cl)cc1)c1ccc(=O)[nH]c1`, for which the inhibition was 19.5% (inactive).
For `O=C1NC[C@@H](c2ccccc2)OC(=O)[C@@H](Cc2ccc(F)cc2)CC/C=C/C[C@H]1CC(=O)N(CCO)Cc1ccccc1`, the inhibition is 57.9% (active).
With `CC(Oc1ccc2c(-c3ccccc3)cc(=O)oc2c1)C(=O)NC(Cc1c[nH]c2ccc(O)cc12)C(=O)O` (centres undefined) the figure was 55.9% (active); with `N#Cc1ccc(S(=O)(=O)N2CCc3[nH]c4ccc(F)cc4c3C2)cc1`, 31.2% (active); with `S=c1[nH]cnc2sc(-c3ccccc3)cc12`, 37.9% (active).
As for `CC(C)C(C(=O)Nc1nccs1)c1ccc(Cl)cc1` (centres undefined), the inhibition is 17.2% (inactive).
For `CCOCCCNC(=O)Cc1c(C(=O)O)[nH]c2ccc(Cl)cc12`, the inhibition is 26.3% (active).
In the case of `CC1CCC2C(C1)c1sc(=O)[nH]c1SC2(C)C` (centres undefined), the inhibition was 55.2% (active).

The term inhibition denotes the percentage by which the read-out fell short of the control.
